In PubChem BioAssay (NCATS) one finds outcome and Potency data, which are given here for 28 compounds.

Experiment [1] can be described thus: Confirmation and Secondary Assay for Modulators of Hemoglobin Beta Chain Splicing at IVS2 705 locus (AID 930).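 Also: HeLa cells stably expressing the EGFP-705 splicing reporter; GFP fluorescence per well restored by corrected splicing of the IVS2-705 intron in EGFP; series mostly up to about 46 µM.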 In short, it runs like this:
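Splice-correction reporter: EGFP cDNA split by beta-globin intron 2 bearing the 705 mutation, stably in HeLa. Compound incubation 2 days, 37C; fluorescent objects 5-250 µm summed per well.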

Experiment [2] concerns the target Muscarinic acetylcholine receptor M1 (Rattus norvegicus) (UniProt P08482). As to the kind of experiment: qHTS Assay for Antagonists of Acetylcholine Muscarinic M1 Receptor: Measurement of IP-One Response (AID 944). Also: nearly all actives have a fitted effect of over 75% in size. Also: potency is read from the fitted curve at half-maximal effect. In short, it runs like this:
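Steps: plate transfected CHO-M1 cells overnight; add test compound, 10 min; add carbachol (200 nM, EC80) in stimulation buffer with LiCl; incubate 30 min; add labelled IP1 tracer and anti-IP1 antibody in lysis buffer; read HTRF after 10 min.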

The target of experiment [3] is Pyruvate kinase (Leishmania mexicana) (UniProt Q27686). As to the kind of experiment: qHTS Validation Assay for Inhibitors of Leishmania Mexicana Pyruvate Kinase (AID 945). In short, it runs like this:
(§1)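 The enzyme is a highly purified E451W mutant of LmPYK used at 0.2 nM. It converts 0.5 mM PEP and 0.1 mM ADP over 1 h at room temperature; product ATP is quantified by luciferase luminescence relative to DMSO controls.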
For orientation: qHTS replaces the single test concentration by a dilution series.

Experiment [4] concerns the target Pyruvate kinase PKM (Homo sapiens) (UniProt P14618). As to the kind of experiment: qHTS Assay for Activators of Human Muscle Pyruvate Kinase (AID 954; active = well fitted curve in the direction sought with a large enough effect, not every such curve was filed as active). The method in brief:
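Reaction: 0.1 nM purified PKM2 with 0.5 mM phosphoenolpyruvate and 0.1 mM ADP, room temperature, 1 h. Readout: luciferase-based ATP luminescence after stop reagent. Activators judged against a 0.3 nM enzyme column.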

A short description of experiment [5]: Cell Viability - LYMP2-005 (AID 967). Also: potency is read from the fitted curve at half-maximal effect. In short, it runs like this: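 Steps: seed 2500 LYMP2-005 cells/well, incubate 5 h at 37 C, add compound, incubate 24 h at 37 C, add CellTiter-Glo, wait 30 min at RT, read luminescence. Concentration-response data fitted to Hill equation for AC50.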
Experiment [6] can be described thus: Cell Viability - LYMP2-009 (AID 968). Also: nearly all actives have a fitted effect of over 55% in size. Also: potency is read from the fitted curve at half-maximal effect.
A short description of experiment [7]: MultiTox-Fluor Cytotoxicity Assay - LYMP1-001 - Dead Cells (AID 946).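 Also: cells exposed to compound for 16 h.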 In short, it runs like this: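 Seed 2500 LYMP1-001 cells/well, incubate 5 hr at 37 C; add compound, 16 hr at 37 C; add MultiTox-Fluor reagent, 60 min RT; read dead-cell fluorescence Ex/Em=485/520. Normalize to DMSO and 15 uM tetraoctylammonium bromide.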
Experiment [8] can be described thus: MultiTox-Fluor Cytotoxicity Assay - LYMP1-001 - Live Cells (AID 947).
Experiment [9] can be described thus: Cell Viability - LYMP1-002 - Assay at 16 hr (AID 948). In short, it runs like this:
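LYMP1-002 human lymphoblastoid cells, 2500/well; 5 hr 37 C; cpd 16 hr 37 C; CellTiter-Glo 30 min RT; luminescence (ATP). Concentration-response, Hill-fit AC50. Pos ctrl tetraoctylammonium bromide.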

Experiment [10] in a line: MultiTox-Fluor Cytotoxicity Assay - LYMP1-002 - Live Cells (AID 955).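 Also: cells exposed to compound for 16 hours.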 The method in brief: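 Cytotoxicity in the human lymphoblastoid line LYMP1-002 is measured as loss of live-cell protease activity after 16 h treatment in complete culture medium. AC50 is derived from Hill-equation fits of qHTS concentration-response data.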
The target of experiment [11] is Pyruvate kinase (Leishmania mexicana) (UniProt Q27686). Nature of the experiment: qHTS Validation Assay for Activators of Leishmania Mexicana Pyruvate Kinase (AID 959). The method in brief: as §1
Pyruvate kinase (Leishmania mexicana), sequence (Q27686 2-499 E452W): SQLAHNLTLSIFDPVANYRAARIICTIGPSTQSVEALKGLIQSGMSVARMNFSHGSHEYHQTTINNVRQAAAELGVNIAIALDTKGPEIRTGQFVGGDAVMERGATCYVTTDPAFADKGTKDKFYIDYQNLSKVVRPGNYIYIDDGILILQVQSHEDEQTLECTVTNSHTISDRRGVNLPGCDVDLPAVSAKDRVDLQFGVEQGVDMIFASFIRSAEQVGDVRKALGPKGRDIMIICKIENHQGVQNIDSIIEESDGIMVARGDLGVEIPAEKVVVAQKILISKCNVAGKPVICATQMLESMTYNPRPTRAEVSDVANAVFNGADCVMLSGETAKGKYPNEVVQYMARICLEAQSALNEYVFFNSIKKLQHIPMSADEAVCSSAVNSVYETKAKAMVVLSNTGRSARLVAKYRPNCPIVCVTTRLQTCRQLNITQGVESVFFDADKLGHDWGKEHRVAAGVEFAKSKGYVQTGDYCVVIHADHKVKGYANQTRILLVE
Experiment [12] in a line: MultiTox-Fluor Cytotoxicity Assay - LYMP1-003 - Dead Cells (AID 961).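 Also: cells exposed to compound for 16 h at 37 °C; nearly all actives have a fitted effect of over 70% in size.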 The method in brief:
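LYMP1-003 lymphoblastoid, 2500 cells/well, 5 hr settle then 16 hr cpd at 37 C; MultiTox-Fluor reagent 60 min RT; Ex/Em 485/520 dead-cell signal; norm. DMSO = 0%, 15 uM tetraoctylammonium bromide = 100%; Hill AC50.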

Experiment [13] in a line: MultiTox-Fluor Cytotoxicity Assay - LYMP1-003 - Live Cells (AID 962).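 Also: cells exposed to compound for 16 hours at 37 °C; cytotoxic hits lower the live-cell protease signal.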 The method in brief:
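Cells plated at 2500 per well and incubated 5 hr; compounds added and incubated 16 hr at 37 C; MultiTox-Fluor reagent added for 60 min at room temperature; fluorescence of liberated AFC measured at 405/510 nm.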

A short description of experiment [14]: Cell Viability - LYMP2-011 (AID 969). Also: nearly all actives have a fitted effect of over 60% in size. The method in brief:
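Acute toxicity is scored as a concentration-dependent drop in intracellular ATP of a human lymphoblastoid line after 24 hr treatment. Values are AC50s modeled with the Hill equation.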

Experiment [15] is described as follows: Cell Viability - LYMP2-013 (AID 970). Also: series mostly up to about 92 µM; nearly all actives have a fitted effect of over 55% in size. The method in brief: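 Acute toxicity was measured in human lymphoblastoid cells (2500/well) exposed to compound titrations for 24 hr, with ATP luminescence (CellTiter-Glo) as read-out and AC50 fitted by Hill equation.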
Experiment [16] is described as follows: Cell Viability - LYMP2-015 (AID 971). Also: nearly all actives have a fitted effect of over 55% in size. The method in brief: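 Acute toxicity was scored as a concentration-dependent drop in intracellular ATP in lymphoblastoid cells after 24 hr compound exposure in complete medium. Detection used CellTiter-Glo luciferase luminescence.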

The structures appear in SMILES notation. Several values for one entry are separate records, joined by “and”; a condition that tells them apart may be missing. Identical values can stand only once. Results filed as inconclusive are left out. Where a call stands in place of a potency, no number is given. Activity calls are given as the source filed them. Unless noted, calls follow the shape of the dose curve; as a rule, active = well fitted curve in the direction sought with a large enough effect; inconclusive = small, poorly fitted or top-dose-only effect, or another doubt; inactive = no such curve, though single readings can be large; an effect the other way counts as inactive or inconclusive.

Muscarinic acetylcholine receptor M1 (Rattus norvegicus), sequence (P08482 whole entry, looked up): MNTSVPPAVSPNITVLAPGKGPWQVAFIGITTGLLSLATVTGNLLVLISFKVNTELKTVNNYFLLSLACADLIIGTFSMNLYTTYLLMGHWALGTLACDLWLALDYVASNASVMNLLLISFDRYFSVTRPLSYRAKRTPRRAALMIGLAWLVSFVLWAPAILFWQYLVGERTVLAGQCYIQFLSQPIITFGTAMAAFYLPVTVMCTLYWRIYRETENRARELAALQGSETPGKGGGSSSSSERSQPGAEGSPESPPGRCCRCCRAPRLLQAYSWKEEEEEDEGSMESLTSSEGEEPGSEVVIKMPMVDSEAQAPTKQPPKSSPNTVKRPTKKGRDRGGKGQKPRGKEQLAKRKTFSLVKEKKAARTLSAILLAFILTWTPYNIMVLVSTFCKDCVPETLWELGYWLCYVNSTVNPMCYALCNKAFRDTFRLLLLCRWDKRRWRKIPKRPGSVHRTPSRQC
Pyruvate kinase PKM (Homo sapiens), sequence (P14618 whole entry, looked up): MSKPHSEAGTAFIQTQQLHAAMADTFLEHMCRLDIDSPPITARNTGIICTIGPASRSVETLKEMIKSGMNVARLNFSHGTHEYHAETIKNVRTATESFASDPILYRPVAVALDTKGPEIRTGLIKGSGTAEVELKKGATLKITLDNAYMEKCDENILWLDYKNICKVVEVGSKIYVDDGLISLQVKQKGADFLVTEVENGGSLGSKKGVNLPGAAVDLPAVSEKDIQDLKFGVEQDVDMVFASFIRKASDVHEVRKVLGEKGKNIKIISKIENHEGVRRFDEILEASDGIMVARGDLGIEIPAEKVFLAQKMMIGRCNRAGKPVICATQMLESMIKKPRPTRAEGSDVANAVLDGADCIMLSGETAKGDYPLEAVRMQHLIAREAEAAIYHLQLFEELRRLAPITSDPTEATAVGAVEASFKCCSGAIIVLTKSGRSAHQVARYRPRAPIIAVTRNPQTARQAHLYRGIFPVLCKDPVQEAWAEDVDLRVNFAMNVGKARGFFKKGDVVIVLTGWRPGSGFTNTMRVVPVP

As for `FC(F)(F)c1ccccc1-n1ccnc1`, the outcome in [1] and in experiment [4] was inactive. Further, the Potency result in experiment [2] and in experiment [3] was “inactive” each time.
With `CN1CCN(CC(=O)N2c3ccccc3C(=O)Nc3cccnc32)CC1`, the call in [1] was inactive. For the same compound, in experiment [3], the Potency result is “inactive”.
`CC(=O)Nc1nnc(S(N)(=O)=O)s1`: the compound was classed as inactive in experiment [1] and in experiment [4]. Besides, in [3], the Potency result is “inactive”.
Take `O=C(O)CN(CCOCCOCCN(CC(=O)O)CC(=O)O)CC(=O)O`: the Potency result in [2] and in experiment [3] was “inactive” in each case.
As for `CN/C(=C\[N+](=O)[O-])NCCSCc1ccc(CN(C)C)o1`, the compound was called inactive in experiment [1] and in experiment [4]. In addition, the Potency result in [2] and in experiment [3] was “inactive” throughout.
On to `CCN(CC)CCNC(=O)c1cc(S(C)(=O)=O)ccc1OC`, for which the compound was called inactive in experiment [1] and in [4]. For the same compound, the Potency entry in experiment [3] is “inactive”.
In the case of `Nc1ncn([C@@H]2O[C@H](CO)[C@@H](O)[C@H]2O)c(=O)n1`, the compound was classed as inactive in experiment [1] and in [4]. Also, the Potency result in experiment [2] and in experiment [3] was “inactive” each time. Also, the results for the Potency in experiment [5] and in experiment [6] were 12.6 µM (active) and 15.8 µM (active), respectively.
For `CN(C)CCN(Cc1cccs1)c1ccccn1`, the compound was called inactive in experiment [1] and in experiment [4]. For the same compound, the Potency result in experiment [3] was “inactive”.
As for `CCCCNc1c(C(=O)OCC)c(C)nc2c1cnn2CC`, the Potency result in experiment [2] and in [3] was “inactive” throughout.
As for `CC(C)NNC(=O)c1ccncc1`, the compound was called inactive in [1] and in experiment [4]. The Potency entry in [3] was “inactive”.
In the case of `Cc1ccc(Cl)c(Nc2ccccc2C(=O)O)c1Cl`, in [1], the outcome was inactive. The Potency result in experiment [3] is “inactive”.
For `Nc1nc(N)c2nc(-c3ccccc3)c(N)nc2n1`, the outcome in [1], in experiment [7], in experiment [8], in experiment [9], in [4] and in [10] was inactive. For the same compound, the compound was called inactive in [11], in experiment [13], in experiment [14], in experiment [15] and in experiment [16]. Also, the Potency entry in experiment [2], in [12], in experiment [5] and in experiment [6] was “inactive” each time.
For the compound `CN(C)C(=O)Oc1ccc[n+](C)c1`, in experiment [1], the outcome was inactive. Moreover, in experiment [3], the Potency entry is “inactive”.
With `CCN(CC)CC(=O)Nc1c(C)cccc1C`, the call in experiment [1] was inactive. Besides, the Potency result in [3] is “inactive”.
Take `O=C1CC2(CCCC2)CC(=O)N1CCCCN1CCN(c2ncccn2)CC1`: the Potency entry in experiment [3] was “inactive”.
As to `O=C1NCN(c2ccccc2)C12CCN(CCCC(c1ccc(F)cc1)c1ccc(F)cc1)CC2`, the Potency result in [3] was “inactive”. In addition, the call in experiment [4] was inactive.
Regarding `CN(C(=O)CCCOc1ccc2[nH]c(=O)ccc2c1)C1CCCCC1`, in experiment [3], the Potency result was “inactive”. The call in [4] was inactive.
Turning to `O=C(O)CN(CCN(CC(=O)O)CC(=O)O)CCN(CC(=O)O)CC(=O)O`, the Potency result in [2] and in [3] was “inactive” in each case. In addition, the result in experiment [4] was inactive.
Take `COc1cc(C(=O)OCCCN2CCCN(CCCOC(=O)c3cc(OC)c(OC)c(OC)c3)CC2)cc(OC)c1OC`: the Potency in [2] was 4.47 µM (active). In addition, the Potency entry in experiment [3] was “inactive”. In addition, the result in experiment [4] was inactive.
Take `O=C(CCNNC(=O)c1ccncc1)NCc1ccccc1`: the Potency entry in [2] and in experiment [3] was “inactive” each time. Moreover, the call in experiment [4] was inactive.
Consider `O=C(O)CP(=O)(O)O`, for which the Potency result in experiment [2] and in [3] was “inactive” throughout. For the same compound, the outcome in experiment [4] was inactive.
For `COC(=O)[C@@H](N)Cc1ccc(O)c(O)c1`, the Potency entry in experiment [3] was “inactive”.
For the compound `C[C@]12CCC(=O)C=C1CC[C@@H]1[C@@H]2C(=O)C[C@@]2(C)[C@H]1CC[C@]2(O)C(=O)CO`, the Potency entry in experiment [3] is “inactive”. Also, in experiment [4], the call was inactive.
Regarding `OCCN1CCN(CCCN2c3ccccc3C=Cc3ccccc32)CC1`, in [2], the Potency was 3.55 µM (active) and 4.47 µM (active). Further, the Potency entry in experiment [3] is “inactive”. Also, the outcome in experiment [4] was inactive.
For `CSc1ccc(C(=O)c2[nH]c(=O)[nH]c2C)cc1`, the Potency result in experiment [3] is “inactive”.
Regarding `C[C@H](CS)C(=O)N1CCC[C@H]1C(=O)O`, the Potency result in experiment [3] is “inactive”.
Turning to `Brc1c(NC2=NCCN2)ccc2nccnc12`, the Potency result in experiment [3] is “inactive”. Moreover, the result in experiment [4] was inactive.
Consider `CC(=O)Oc1cc(C(C)C)c(OCCN(C)C)cc1C`, for which the Potency in experiment [2] was 12.6 µM (active). In experiment [3], the Potency entry was “inactive”. The compound was classed as inactive in experiment [4].
